Measured values published in PubChem BioAssay AID1851 (National Center for Advancing Translational Sciences (NCATS), 2009).
Several values for one entry are separate records, joined by “and”; a condition that tells them apart may be missing. Equal entries are not always repeated. Hit rate of the full screen: of about 16,000 compounds, about 2,600 (16%) were called active. Another 20% or so got no clear call; they are omitted. Calls come from the whole dose curve; as a rule, active = well fitted curve in the direction sought with a large enough effect; inconclusive = small, poorly fitted or top-dose-only effect, or effect the other way; inactive = no such curve, though single readings can be large or run the other way. Shown is part of a subset that was picked to be rich in actives.

molecular target: Cytochrome P450 2D6 (Homo sapiens) (UniProt P10635); experiment: Cytochrome panel assay with activity outcomes; details: recombinant CYP, pro-luciferin dealkylation, luminescence, p450-cyp2d6; series mostly up to 57.1 µM; activity, negative = inhibition: at the top concentration
Sequence (P10635 whole entry, looked up): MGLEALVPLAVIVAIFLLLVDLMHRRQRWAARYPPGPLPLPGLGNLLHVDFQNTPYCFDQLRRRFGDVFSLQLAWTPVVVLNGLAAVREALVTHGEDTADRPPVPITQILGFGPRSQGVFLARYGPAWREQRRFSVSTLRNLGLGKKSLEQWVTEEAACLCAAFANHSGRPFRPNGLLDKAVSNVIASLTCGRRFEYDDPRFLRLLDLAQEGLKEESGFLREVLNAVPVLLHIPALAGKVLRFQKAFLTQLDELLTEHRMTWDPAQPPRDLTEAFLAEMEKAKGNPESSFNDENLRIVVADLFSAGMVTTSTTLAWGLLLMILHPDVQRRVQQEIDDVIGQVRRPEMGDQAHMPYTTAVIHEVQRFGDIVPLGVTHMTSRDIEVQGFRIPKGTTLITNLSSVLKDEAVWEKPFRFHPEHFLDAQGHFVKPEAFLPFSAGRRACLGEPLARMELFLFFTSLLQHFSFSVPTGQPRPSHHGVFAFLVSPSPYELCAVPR
% is set by controls: 0 for no effect and ±100 for the full control effect.

Compound | activity, negative = inhibition | AC50
Cn1c[n+](C)cc1C(O)c1ccccc1 (stereo not given) | -5.07% (inactive) | –
CC(C)[C@@H]1CN[C@H](C(=O)O)[C@@H]1CC(=O)O | 3.37% (inactive) | –
C[C@@]12CC[C@H]3[C@@H](CC[C@@H]4C[C@H]5S[C@H]5C[C@]43C)[C@H]1CC[C@H]2O | -6.37% [at 25.6 µM] (inactive) | –
CCNC(=O)[C@@H]1O[C@@H](n2cnc3c(N)ncnc32)[C@H](O)[C@H]1O | 1.61% (inactive) | –
NCCc1ccc(S(=O)(=O)O)cc1[N+](=O)[O-] | -0.422% [at 11.4 µM] (inactive) | –
c1cc(C2N3CCCN2CC3)ccn1 (stereo not given) | 15.8% [at 11.4 µM] (inactive) | –
CN1C(=O)C(=Cc2ccccc2Oc2ccc(Cl)c(F)c2)C(=O)N(C)C1=O | – | inactive
O=C(O)C(=O)Cc1ccc2c(c1)OCO2 | -12.2% [at 11.4 µM] (inactive) | –
c1ccc(CN2CCN(Cc3ccc4c(c3)OCCO4)CC2)cc1 | – | 12.6 µM (active)
CN1Cc2c(ccc3c2OCO3)[C@@H]2[C@@H](O)Cc3cc4c(cc3[C@@H]21)OCO4 | – | 0.2 µM (active)
COc1ccc2c(c1)C13CCCC[C@@H]1C(C2)N(C)CC3 (stereo not given in full) | – | 3.98 µM (active)
CCCC(CCC)C(=O)O | -0.976% (inactive) | –
Cc1ccc2cc3cc(C(=O)N4CCC5(CC4)OCCO5)oc3nc2c1 | -17.5% (inactive) | –
c1ccc(N2CC3(CCNCC3)C2)cc1 | -20.1% (inactive) | –
CCCN1CCC[C@H](c2cccc(C#N)c2)C1 | – | 31.6 µM (active)
CS(=O)(=O)Nc1ccc(Cc2noc(-c3ccc4[nH]cc(CCN)c4c3)n2)cc1 | – | 0.126 µM (active)
C[C@@H]1O[C@H](O[C@H]2C[C@@H](O)[C@@]3(CO)[C@H]4[C@@H](O)C[C@]5(C)[C@@H](C6=CC(=O)OC6)CC[C@]5(O)[C@H]4CC[C@]3(O)C2)[C@@H](O)[C@H](O)[C@@H]1O | 2.17% [at 25.6 µM] (inactive) | –
O=c1ccc2[nH]cc(C3=CCNCC3)c2[nH]1 | – | 2.51 µM (active)
NC(=O)c1cc(N2CC2)c([N+](=O)[O-])cc1[N+](=O)[O-] | 15.3% (inactive) | –
C=C(C)[C@H]1CC[C@]2(CO)CC[C@]3(C)[C@@H](CC[C@H]4[C@@]5(C)CC[C@@H](O)C(C)(C)[C@@H]5CC[C@@]43C)[C@H]12 | -7.87% [at 25.6 µM] (inactive) | –

Compound | activity, negative = inhibition | AC50
CCOC(C(=O)OCCCN(CC)CC)(c1ccccc1)c1ccccc1 | – | 2 µM (active)
O=C(Cn1ncc2ccsc2c1=O)N1CCC2(CC1)OCCO2 | 11.9% (inactive) | –
CC[n+]1c(/C=C/N(C)c2ccccc2)sc2ccc(Cl)cc21 | – | 0.0112 µM (active)
NC(N)=NCCC[C@H](N)C(=O)O | 8.61% (inactive) | –
CN(C)[C@@H]1C(=O)C(C(N)=O)=C(O)[C@]2(O)C(=O)C3=C(O)c4c(O)cccc4[C@](C)(O)[C@H]3C[C@@H]12 | -6.07% [at 11.4 µM] (inactive) | –
CCCCC/C=C\C/C=C\C/C=C\C/C=C\CCCC(=O)Nc1ccc(O)cc1 | 13.4% (inactive) | –
CC(=NCc1ccco1)c1c(O)n(-c2ccccc2)c(=O)[nH]c1=O | -1.87% (inactive) | –
C[C@@H](Cc1cccc(C(F)(F)F)c1)NCCCc1ccccc1 | – | 0.0126 µM (active)
CC(=O)c1ccc2c(c1)N(CCCN(C)C)c1ccccc1S2 | – | 2.51 µM (active)
CCN1CCC[C@@H](OC(=O)C(c2ccccc2)c2ccccc2)C1 | – | 1.58 µM (active)
O=C(c1ccccc1F)c1cn(Cc2ccccc2)c2ccccc12 | -20.1% (inactive) | –
CCn1cnc2c(Nc3cccc(Cl)c3)nc(N[C@@H]3CCCC[C@H]3N)nc21 | – | 25.1 µM (active)
Cc1nccc2c1[nH]c1ccccc12 | – | 10 µM (active)
C=CCN1CCC2(C)c3cc(O)ccc3C[C@H]1[C@H]2C | – | 7.94 µM (active) and 25.1 µM (active) and 631 nM (active)
CC(=O)Nc1ccccc1C(=O)OCC(=O)c1ccc2ccccc2c1 | 29.5% (inactive) | –
CC(C)C(=O)N1C2CCC1CC(O)(c1ccc(F)cc1)C2 (stereo not given) | -8.02% (inactive) | –
CN(C)CCN(C)CCc1ccc(Cl)c(Cl)c1 | -0.0606% (inactive) | –
O=c1cc(-c2ccc(O)cc2)oc2c([C@H]3O[C@@H](CO)[C@@H](O)[C@@H](O)[C@@H]3O)c(O)cc(O)c12 | – | inactive
CC(C)(C)C(=O)CP(=O)(O)O | -2.59% [at 11.4 µM] (inactive) | –
N#C/C(=C\c1ccc(O)c(O)c1)C(N)=S | -10.4% (inactive) | –

Compound | activity, negative = inhibition | AC50
CCC12CN3CC(CC)(CN(C1)C3c1cccnc1)C2=O (stereo not given) | -5.29% (inactive) | –
COc1ccccc1CC1C(=O)C2CCN1CC2 (stereo not given) | – | 11.2 µM (active)
CCC(COC(=O)NC)NC(=O)Oc1ccccc1 (stereo not given) | -14% (inactive) | –
C[C@@H]1O[C@H](O[C@@H]2CC[C@@]3(C=O)[C@H]4CC[C@@]5(C)[C@@H](C6=CC(=O)OC6)CC[C@@]5(O)[C@@H]4CC[C@]3(O)C2)C[C@H](O)[C@@H]1O | 5.25% [at 25.6 µM] (inactive) | –
COc1cc(-c2ccc(=O)[nH]n2)ccc1OC(F)F | -0.446% [at 25.6 µM] (inactive) | –
Nc1nc(N)c(Cn2ccnc2)c(=O)[nH]1 | -11.4% [at 11.4 µM] (inactive) | –
O[C@@H]1[C@H](O)[C@H]2[C@@H](O)CCN2C[C@@H]1O | 10.3% (inactive) | –
N[C@@H](Cn1cc(I)c(=O)[nH]c1=O)C(=O)O | 13.8% (inactive) | –
CN(C)CC/C=C1\c2ccccc2Sc2ccc(Cl)cc21 | – | 2.51 µM (active)
O=S1(=O)N(CCN2CC=C(c3c[nH]c4cc(F)ccc34)CC2)c2cccc3c2N1CCC3 | – | 0.2 µM (active)
CC[C@H](CO)NC(=O)[C@@H]1C=C2c3cccc4c3c(cn4C)C[C@@H]2N(C)C1 | – | 39.8 µM (active)
C[C@@]12CCC(=O)C=C1C=C[C@H]1[C@H]3CC[C@](O)(CCC(=O)O)[C@]3(C)CC[C@@H]12 | 2.47% [at 25.6 µM] (inactive) | –
CC(C)Oc1cccnc1N(C)C1CCN(Cc2ccccc2)CC1 | – | 7.94 µM (active)
CC(O)(CS(=O)(=O)c1ccccc1)C(=O)Nc1cccc(C(F)(F)F)c1 (stereo not given) | -1.04% (inactive) | –
Cc1cc(C)nc(NC2=NCCS2)n1 | 1.02% (inactive) | –
CP(=O)(O)C1=CCNCC1 | -1.3% (inactive) | –
CN1C(=O)C(C2c3ccccc3C(=O)N2Cc2ccc([N+](=O)[O-])cc2)C(=O)N(C)C1=O (stereo not given) | -17.5% (inactive) | –
C/C(O)=C(/C#N)C(=O)Nc1cc(Br)ccc1Br | 2.34% (inactive) | –
CCN1C[C@]2(COC(=O)c3ccccc3N3C(=O)C[C@H](C)C3=O)CC[C@H](OC)[C@@]34[C@@H]5C[C@H]6[C@H](OC)[C@H]5[C@](O)(C[C@@H]6OC)[C@@](O)([C@@H](OC)[C@@H]23)[C@@H]14 | – | inactive
C=CCO[C@@H](Cn1ccnc1)c1ccc(Cl)cc1Cl | – | 5.01 µM (active)
